Results filed as inconclusive are left out. Entries that show only a call come without a potency. The source holds several records for some structures; these can differ, active in one and inactive in another. Activity calls are given as the source filed them. Unless noted, calls come from the whole dose curve; as a rule, active = well fitted curve in the direction sought with a large enough effect; inconclusive = small, poorly fitted or top-dose-only effect, or another doubt; inactive = no such curve, though single readings can be large; an effect the other way counts as inactive or inconclusive.
How the values were obtained:
[1] = target: Calcium and integrin-binding protein 1 (Homo sapiens) (UniProt Q99828); test: Primary qHTS for Identification of Calcium Integrin Binding Protein 1 (CIB1) Competitor (AID 1508620); note: potency is the fitted concentration of half-maximal effect
Calcium and integrin-binding protein 1 (Homo sapiens), sequence (Q99828 whole entry, looked up): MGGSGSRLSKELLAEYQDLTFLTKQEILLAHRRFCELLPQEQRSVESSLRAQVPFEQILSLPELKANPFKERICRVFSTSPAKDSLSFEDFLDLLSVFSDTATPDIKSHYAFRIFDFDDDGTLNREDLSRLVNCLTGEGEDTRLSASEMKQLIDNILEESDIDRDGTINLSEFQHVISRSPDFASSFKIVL
Procedure, shortened: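 Fluorescence polarization competition: CIB1-GST (1 uM final) preincubated with compound 15 min at room temperature, then FITC-labeled alphaIIb peptide (100 nM final) added for another 15 min. Polarization read at Ex 480/Em 540.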

[2] = target: Calcium and integrin-binding protein 1 (Homo sapiens) (UniProt Q99828); test: Confirmatory qHTS for Identification of Calcium Integrin Binding Protein 1 (CIB1) Competitor (AID 1508617); note: potency is the fitted concentration of half-maximal effect; nearly all actives have a fitted effect of over 65% in size
Procedure, shortened: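 Confirmatory qHTS measures displacement of a FITC-alphaIIb peptide (100 nM) from CIB1-GST (1 uM) by fluorescence polarization. Calcium-containing HEPES buffer, pH 7.4; two 15 min room-temperature incubations.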

[3] = Primary qHTS for small molecule stabilizers of the endoplasmic reticulum resident proteome: Secreted ER Calcium Modulated Protein (SERCaMP) assay (AID 1508630)
Procedure, shortened: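 GLuc-SERCaMP-expressing SH-SY5Y cells, pretreated 16 h with compound, are challenged with thapsigargin to empty ER calcium stores; after 4 h, coelenterazine is added directly to the medium and luminescence is imaged.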

[4] = Primary qHTS for inhibitors of nuclear receptor binding SET domain protein 2 (NSD2) in an isogenic RCH-ACV NSD2 p.E1099K mutant (9B) (AID 1645876); note: nearly all actives have a fitted effect of over 70% in size; note: potency is the fitted concentration of half-maximal effect
[5] = Primary qHTS for inhibitors of nuclear receptor binding SET domain protein 2 (NSD2) in an RCH-ACV wild type WT cells (2C) (AID 1645877); note: nearly all actives have a fitted effect of over 70% in size; note: potency is the fitted concentration of half-maximal effect
[6] = Primary qHTS for inhibitors of La Crosse Virus (LACV) - induced cell death in SH-SY5Y cells (AID 1508616);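 note: top concentration of the series differs between compounds; higher means more rescue of cells from virus-induced death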
Procedure, shortened: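 Protection against LACV-induced cell death is scored in SH-SY5Y cells exposed to compounds and virus (0.01 MOI) for 6 days. Data normalized to virus-infected DMSO wells and virus-free DMSO wells.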

[7] = target: Cytochrome P450 2C9 (Homo sapiens) (UniProt P11712); test: Cytochrome P450 family 2 subfamily C member 9 (CYP2C9) small molecule antagonists: luciferase biochemical (cell-free) qHTS assay (AID 1645842; active = well fitted curve in the direction sought with a large enough effect in the repeat runs; an effect the other way counts as inactive or inconclusive; note: nearly all actives have a fitted effect of over 55% in size; note: potency is the fitted concentration of half-maximal effect)
Cytochrome P450 2C9 (Homo sapiens), sequence (P11712 whole entry, looked up): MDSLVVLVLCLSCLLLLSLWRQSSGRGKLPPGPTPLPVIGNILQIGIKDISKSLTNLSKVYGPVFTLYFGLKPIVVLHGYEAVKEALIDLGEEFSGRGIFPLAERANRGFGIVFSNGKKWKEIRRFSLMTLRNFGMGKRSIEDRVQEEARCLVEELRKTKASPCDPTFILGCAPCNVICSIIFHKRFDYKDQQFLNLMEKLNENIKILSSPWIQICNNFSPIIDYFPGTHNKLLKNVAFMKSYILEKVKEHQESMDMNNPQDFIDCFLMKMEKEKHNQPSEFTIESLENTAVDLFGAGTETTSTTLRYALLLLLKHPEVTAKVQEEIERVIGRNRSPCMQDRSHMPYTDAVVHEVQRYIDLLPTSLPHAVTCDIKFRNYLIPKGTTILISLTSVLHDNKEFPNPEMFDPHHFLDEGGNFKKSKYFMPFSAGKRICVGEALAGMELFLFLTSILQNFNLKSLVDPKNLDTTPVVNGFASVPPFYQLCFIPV
Procedure, shortened: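 Luminescence, after 20 min with luciferin detection reagent, reflected CYP2C9 turnover during a 1 h NADPH-driven reaction at 37C. Enzyme-substrate mix contained 0.4% bovine serum albumin and was preincubated with compound 10 min at room temperature.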

Papain (Carica papaya) = Papain (Carica papaya) (UniProt P00784); test: Primary qHTS assay for inhibitors of the protease papain (AID 1645873);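 note: papain turnover of Z-FR-AMC read as the AMC fluorescence gain over 10 min; series mostly up to about 50 µM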
Papain (Carica papaya), sequence (P00784 whole entry, looked up): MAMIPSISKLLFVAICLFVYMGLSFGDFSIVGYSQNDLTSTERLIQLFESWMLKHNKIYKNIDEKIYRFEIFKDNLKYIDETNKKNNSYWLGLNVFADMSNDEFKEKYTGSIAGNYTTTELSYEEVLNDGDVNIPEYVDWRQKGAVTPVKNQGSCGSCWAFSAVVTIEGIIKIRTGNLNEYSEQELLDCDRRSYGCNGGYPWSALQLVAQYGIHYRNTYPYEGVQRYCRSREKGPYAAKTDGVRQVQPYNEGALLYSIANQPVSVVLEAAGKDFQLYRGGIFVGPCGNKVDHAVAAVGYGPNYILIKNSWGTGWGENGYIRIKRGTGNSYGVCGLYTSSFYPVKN

[8] = target: N-terminal Xaa-Pro-Lys N-methyltransferase 1 (Homo sapiens) (UniProt Q9BV86); test: Confirmatory qHTS for Inhibitors of N-terminal methyltransferase 1 (NTMT1): MTaseGlo Assay (AID 1645874);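 note: luminescence from SAH made as NTMT1 methylates SPKRIA peptide using SAM; series mostly up to about 100 µM; nearly all actives have a fitted effect of over 65% in size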
N-terminal Xaa-Pro-Lys N-methyltransferase 1 (Homo sapiens), sequence (Q9BV86 whole entry, looked up): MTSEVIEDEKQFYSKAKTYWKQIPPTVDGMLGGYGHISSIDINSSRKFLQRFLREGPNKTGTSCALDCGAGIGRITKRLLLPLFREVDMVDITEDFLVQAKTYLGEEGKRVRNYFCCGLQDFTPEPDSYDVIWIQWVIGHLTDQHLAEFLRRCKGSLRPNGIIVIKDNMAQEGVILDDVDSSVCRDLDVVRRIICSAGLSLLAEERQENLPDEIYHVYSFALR
Procedure, shortened: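 Preincubation of NTMT1 (125 nM) plus SAM (100 uM) with test compounds lasted 15 min; methylation of 1 uM SPKRIA then proceeded 30 min in the dark at room temperature. Luciferase signal reported SAH produced.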

[9] = A High-Content qHTS Against Drug Library for the Identification of Small Molecules that Inhibit DYT1 Early Onset Primary Dystonia-Associated Cell Pathology (AID 1645839; calls by dose curve; note: series mostly up to about 46 µM)
Procedure, shortened: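 Readout: %pathology, the punctate EGFP-TorsinA distribution from imaging, as the primary channel and cell count as the toxicity counterscreen. HEK293 Flp-In cells expressing delE TorsinA were induced with tetracycline and treated with compound for 48 h.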

[10] = target: Cytochrome P450 2D6 (Homo sapiens) (UniProt P10635); test: Cytochrome P450 family 2 subfamily D member 6 (CYP2D6) small molecule antagonists: luciferase biochemical (cell-free) qHTS assay (AID 1645840; active = well fitted curve in the direction sought with a large enough effect in the repeat runs; an effect the other way counts as inactive or inconclusive; note: series mostly up to about 57 µM; nearly all actives have a fitted effect of over 55% in size)
Cytochrome P450 2D6 (Homo sapiens), sequence (P10635 whole entry, looked up): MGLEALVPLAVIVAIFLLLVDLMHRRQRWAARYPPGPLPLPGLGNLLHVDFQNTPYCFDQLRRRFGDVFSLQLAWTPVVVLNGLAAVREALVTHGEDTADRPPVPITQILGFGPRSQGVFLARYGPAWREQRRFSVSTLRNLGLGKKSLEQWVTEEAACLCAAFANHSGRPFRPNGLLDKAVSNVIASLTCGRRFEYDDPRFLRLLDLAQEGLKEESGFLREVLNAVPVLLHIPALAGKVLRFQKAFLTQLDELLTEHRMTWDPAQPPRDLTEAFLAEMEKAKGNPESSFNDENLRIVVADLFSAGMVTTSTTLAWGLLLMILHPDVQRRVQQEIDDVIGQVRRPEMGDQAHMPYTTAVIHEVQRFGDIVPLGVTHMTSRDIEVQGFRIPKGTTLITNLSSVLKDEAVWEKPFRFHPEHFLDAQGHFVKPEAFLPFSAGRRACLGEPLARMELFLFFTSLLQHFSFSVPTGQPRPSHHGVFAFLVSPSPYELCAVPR
Procedure, shortened: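 P450-Glo luminescent screen: recombinant CYP2D6 enzyme–proluciferin substrate mix preincubated with compound 10 min at room temperature, then NADPH regeneration added for 1 h at room temperature. Detection reagent added for 20 min; luciferin light read as relative luminescence units.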

[11] = Counterscreen qHTS for small molecule stabilizers of the endoplasmic reticulum resident proteome: GLuc-NoTag assay (AID 1508627);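 note: SH-SY5Y cells given compound then 100 nM thapsigargin to empty ER calcium; series mostly up to about 76 µM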
Procedure, shortened: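 SH-SY5Y cells stably expressing constitutively secreted GLuc (no SERCaMP tag) were pre-incubated 5 h, treated with compound for 19 h, then 100 nM thapsigargin for 4 h at 37C; medium GLuc read by coelenterazine luminescence.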

## CC[C@]1(O)C[C@@H]2CN(CCc3c([nH]c4ccccc34)[C@@](C(=O)OC)(c3cc4c(cc3OC)N(C=O)[C@@H]3C45CCN4CC=C[C@](CC)([C@H]45)[C@@H](OC(C)=O)[C@]3(O)C(=O)OC)C2)C1 (some centres not stated)
[1]
  Potency: inactive

## C=C1C(=O)[C@@]23C(CC[C@@H]1[C@H]2O)[C@@]12CO[C@]3(O)[C@@H](O)[C@@H]1C(C)(C)CC[C@@H]2O (some centres not stated)
[2]
  Potency: 25.1 µM (active)
[1]
  Potency: 44.7 µM (active)
[3]
  Potency: inactive
[4]
  Potency: 2.35 µM (active)
[5]
  Potency: 1.48 µM (active)

## O=C1NC(=O)C(=Cc2ccc(-c3ccc(F)cc3)o2)S1
[1]
  Potency: inactive

## O=C(OCC#CCSc1nnc(-c2cccc3ccccc23)o1)c1cc2ccccc2s1
[1]
  Potency: inactive

## CC(C)C[C@H](CC(=O)O)C(=O)N[C@@H](Cc1c[nH]c2ccccc12)C(=O)N[C@@H](C)c1ccccc1
[1]
  Potency: inactive

## O=c1c(-c2ccc(O)cc2)coc2cc(O)ccc12
[6]
  outcome: inactive
[1]
  Potency: inactive
[3]
  Potency: inactive
[7]
  Potency: 213 nM (active)
Papain (Carica papaya)
  outcome: inactive
[8]
  Potency: inactive

## Nc1ncnc2c1ncn2[C@@H]1O[C@@H](CO)[C@H](O)[C@H]1O
[1]
  Potency: inactive

## C[C@H](NC(=O)C(=O)Nc1ccccc1C(C)(C)C)C(=O)N[C@@H](CC(=O)O)C(=O)COc1c(F)c(F)cc(F)c1F
[1]
  Potency: inactive

## COC[C@@H](c1ccc(C(F)(F)F)cc1)N1CCN(C2(C)CCN(C(=O)c3c(C)ncnc3C)CC2)C[C@H]1C
[6]
  outcome: inactive
[1]
  Potency: inactive
[7]
  Potency: inactive

## CO[C@H]1C=CC=C(C)C(=O)NC2=CC(=O)C(NCCN(C)C)=C(C[C@@H](C)C[C@H](OC)[C@@H](O)[C@@H](C)C=C(C)[C@@H]1OC(N)=O)C2=O
[1]
  Potency: inactive

## O=c1cc(-c2ccccc2)oc2cc(O)c(O)c(O)c12
[2]
  Potency: 39.8 µM (active)
[3]
  Potency: inactive
[5]
  Potency: 23.5 µM (active)

## CO[C@H]1C=CO[C@@]2(C)Oc3c(C)c(O)c4c(O)c(c5c(c4c3C2=O)NC2(CCN(CC(C)C)CC2)N=5)=NC(=O)C(C)=CC=C[C@H](C)[C@H](O)[C@@H](C)[C@@H](O)[C@@H](C)[C@H](OC(C)=O)[C@H]1C
[1]
  Potency: inactive

## COc1ccc2cccc(CCNC(C)=O)c2c1
[6]
  outcome: inactive
[1]
  Potency: inactive
[9]
  Potency: inactive
[4]
  Potency: inactive
[5]
  Potency: inactive

## CCOC1OC(=O)C[C@H]1NC(=O)[C@@H]1CCCN1C(=O)[C@@H](NC(=O)c1ccc(N)c(Cl)c1)C(C)(C)C (some centres not stated)
[1]
  Potency: inactive

## O=C(O)[C@H]1O[C@H](Oc2cc3oc(-c4ccccc4)cc(=O)c3c(O)c2O)[C@H](O)[C@@H](O)[C@H]1O
[1]
  Potency: inactive

## CO[C@H]1C[C@@H]2CC[C@@H](C)[C@@](O)(O2)C(=O)C(=O)N2CCCC[C@@H]2C(=O)O[C@H]([C@H](C)C[C@@H]2CC[C@H](OCCO)[C@H](OC)C2)CC(=O)[C@H](C)C=C(C)[C@@H](O)[C@@H](OC)C(=O)[C@H](C)C[C@H](C)C=CC=CC=C1C
[1]
  Potency: inactive

## CCc1ccc(C=C2SC(=S)NC2=O)cc1
[2]
  Potency: 8.91 µM (active)
[3]
  Potency: inactive

## CO[C@H]1C[C@@H]2CC[C@@H](C)[C@@](O)(O2)C(=O)C(=O)N2CCCC[C@@H]2C(=O)O[C@H]([C@H](C)C[C@@H]2CC[C@H](OC(=O)C(C)(CO)CO)[C@H](OC)C2)CC(=O)[C@H](C)C=C(C)[C@@H](O)[C@@H](OC)C(=O)[C@H](C)C[C@H](C)C=CC=CC=C1C
[1]
  Potency: inactive

## O=C(O)c1cc(-c2ccccc2)nc2ccccc12
[6]
  outcome: inactive
[3]
  Potency: inactive
[9]
  Potency: inactive
[10]
  Potency: inactive
[7]
  Potency: 27 µM (active) and inactive
[4]
  Potency: inactive
[5]
  Potency: inactive

## CNC(=O)c1ccccc1Sc1ccc2c(C=Cc3ccccn3)n[nH]c2c1
[1]
  Potency: inactive

## C[N+](C)(C)CC(=O)O
[6]
  outcome: inactive
[9]
  Potency: inactive
[10]
  Potency: inactive
[7]
  Potency: inactive
[4]
  Potency: inactive

## CCC(=O)NC[C@H](Cc1ccc(OCCc2nc(-c3ccccc3)oc2C)cc1)NC(C)=CC(=O)c1ccc(C(F)(F)F)cc1
[1]
  Potency: inactive

## CC(C)(C)C(=O)Oc1ccc2c(c1)nc(NC(=O)c1cccc([N+](=O)[O-])c1)n2CCCO
[1]
  Potency: inactive

## O=C1NC(=O)C(=Cc2ccc3nccnc3c2)S1
[1]
  Potency: inactive

## CC[C@H]1OC(=O)[C@H](C)[C@@H](O[C@H]2C[C@@](C)(OC)[C@@H](O)[C@H](C)O2)[C@H](C)[C@@H](O[C@@H]2O[C@H](C)C[C@H](N(C)C)[C@@H]2O)[C@](C)(O)C[C@@H](C)CN(C)[C@H](C)[C@@H](O)[C@]1(C)O
[1]
  Potency: inactive
[11]
  Potency: inactive
[3]
  Potency: inactive

## CC=CC(=O)N(CC)c1ccccc1C
[1]
  Potency: inactive
[3]
  Potency: inactive

— PubChem BioAssay (NCATS)
